A selection: hits, their analogues and other compounds. The true share with any hit is near 20%.
CHX counter: counter-screen for Shiga toxin inhibitors: cycloheximide protein synthesis inhibition. cell reporter, cycloheximide protein synthesis inhibition counterscreen. actives 12% (n = 300,000). max response, %. AID 2314; in the data active = max response mostly above about 13%, no sharp cut-off; inactive = mostly below about 14%; note: read at 38.3 µM for the half of the compounds with a filed dose; 0% is about no effect
Pf growth 48h: P. falciparum growth inhibition at 48 hours (one generation); P. falciparum luciferase growth in erythrocytes, 48 h; actives 5.9% (n = 310,000); Potency, µM (doses to about 28.7 µM), for the others: at the highest dose activity change, negative = inhibition, usual class: inhibitors; note: potency is the fitted concentration of half-maximal effect; % is set by controls: 0 for no effect and ±100 for the full control effect
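Parasite viability was followed by luminescence of a genomically integrated firefly luciferase. Cultures held 0.1% parasitemia at 2% hematocrit (final), incubated under 5% CO2 at 37 C.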
Shiga toxin inh: Shiga toxin inhibition; inhibition, % at 38.7 µM; AID 2315; actives 9.2% (n = 290,000); Vero cells, Shiga toxin protein synthesis inhibition reporter; in the data active = inhibition mostly above about 28%, no sharp cut-off; inactive = mostly below about 43%; note: 0% is about no effect
HCMV antiviral: blocks human cytomegalovirus replication; actives 4.5% (n = 410,000); HFF cells, HCMV-luciferase reporter, 72 h; active compounds read low; activity change, negative = inhibition, % at 57.5 µM; in the data active = activity change below about -60%; inconclusive = no clear call, values can overlap the other calls; inactive = above about -39%; note: % is set by controls: 0 for no effect and ±100 for the full control effect
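Steps: HFFs plated, 16 h 37C; compounds added; HCMV-luciferase added to MOI 1 PFU/cell; 72 h 37C; OneGlo reagent, 5 min room temperature; luminescence read, normalized to controls.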
Pf growth 96h: P. falciparum growth inhibition at 96 hour, primary screen for plastid delayed-death inhibitors; P. falciparum luciferase reporter growth, 96 h; Potency, µM (titrated, usually from 28.7 µM), for the others: at the highest dose activity change, negative = inhibition, actives largely listed as inhibitors; actives 6.9% (n = 320,000); AID 504834; note: potency is the fitted concentration of half-maximal effect; % is set by controls: 0 for no effect and ±100 for the full control effect
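Erythrocytes infected with luciferase-expressing P. falciparum were dispensed at 2% hematocrit and 0.05% parasitemia (final), then incubated with compounds 96 hours at 37 C in 5% CO2. Luminescence after detection reagent addition reported growth.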
The depositor's hits bear a star; ? = inconclusive; . = no result shown; + = active, no number; ! = not confirmed by another sample; [ ] = remark or other dose. Unless noted, calls come from the whole dose curve; as a rule, active = well fitted inhibition curve with a large enough effect; inconclusive = small, poorly fitted or top-dose-only effect, or another doubt; inactive = no such curve, though single readings can be large or run the other way.

SMILES | CHX counter | Pf growth 48h | Shiga toxin inh | HCMV antiviral | Pf growth 96h
CN1CCN(c2cc(-c3ccccc3)nc3cc(-c4ccc(F)cc4)nn23)CC1 | -1 | . | -4 | -30 | -9%
O=S(=O)(c1ccccc1)n1nc(-c2ccc(Cl)cc2)nc1NCc1ccc(F)cc1 | . | . | . | -15 | .
Cc1ccc(CNC(=O)c2ccc(Br)o2)cc1 | 20* | 40% | 75 | 13 | 17%
O=C(OCCN1C(=O)c2ccccc2C1=O)c1ccccc1 | 24* | 38% | 18 | 0 | 8%
Cc1[nH]nc2nc(SCC(=O)NCCC3=CCCCC3)n(-c3ccc(Br)cc3)c(=N)c12 | -3 | ? | -9 | -78* | 28%
CCCOCn1cc(F)c(=O)[nH]c1=O | 4 | ? | -9 | -2 | 5.2µM*
CC(=O)OCC(=O)[C@@]1(O)CC[C@H]2[C@@H]3CCC4=CC(=O)CC[C@]4(C)[C@H]3[C@@H](O)C[C@@]21C | -2 | ? | 24 | 45 | -8%
Cc1cc(OCC(=O)NNC(=O)c2cccs2)ccc1Br | -3 | 28% | 13 | -73* | ?
COc1ccccc1NS(=O)(=O)c1cccc(C(=O)N/N=C/c2cn(-c3ccccc3)nc2-c2ccccc2)c1 | 8 | 2.1µM* | 7 | ? | 2.9µM*
COc1ccc(C)cc1NC(=O)CSc1ccc(-c2ccccn2)nn1 | 11* | ? | 20 | -93* | 9.3µM*
COc1cc(Nc2nccc3[nH]c(-c4cccc(C(C)C)c4)nc23)cc(OC)c1OC | . | . | . | -14 | .
CCOc1ccccc1N1CC(C(=O)NCCC2=CCCCC2)CC1=O (stereo unspecified) | . | . | . | 4 | .
Cc1cc(C(C)(C)C)cc(C)c1COC(=O)c1cccnc1 | -2 | ? | -6 | -34 | ?
Cc1ccc(-c2cn3c(n2)CCCC3)cc1 | 20 | 17% | 49 | -18 | 32%[5.75 µM]
CC1(C(=O)NCc2ccccc2Br)CCN1Cc1ccccc1OC(F)F (stereo unspecified) | . | . | . | -36 | .
c1ccc(-c2nnc(C(c3ccccc3)c3ccccc3)o2)cc1 | 5 | ? | 37 | ? | 7.4µM*
COc1cc(O)c(C(CCN2CCCC2)c2ccc3c(c2)OCO3)c(OC)c1 (stereo unspecified) | 6 | 2.9µM* | -5 | 11 | 2.9µM*
C/C(=N\NC(=O)c1nc2ccccn2c1C)c1ccco1 | 27* | 71% | 62* | 57 | 82%
O=S(=O)(NCCOc1ccccc1Cl)c1ccc2oc3ccccc3c2c1 | . | . | . | 34 | .
CNC(=O)/C(C#N)=C/c1ccc(-c2ccc(Cl)cc2)o1 | 28* | 18% | 76* | 34 | ?
O=C(C[n+]1ccccc1)Nc1ccccc1Br | 24* | 40% | 53* | 4 | -26%
O=C(Nc1ccc(F)c(Cl)c1)c1nsc(Cl)c1Cl | 47* | 342% | 82* | 293 | 274%
Cc1ccc(OCCOC(=O)Nc2ccccc2)cc1 | 12 | 1% | 24 | -62* | 1%
CCCCC(=O)N/N=C/c1c(O)n(C2CC2)c(=S)[nH]c1=O | -3 | 28% | 7 | 28 | 14%
O=C(Nc1ccc(N2CCOCC2)cc1)C1CCN(S(=O)(=O)c2ccc3c(c2)OCCO3)CC1 | 4 | 8.3µM* | -8 | 97 | ?
SMILES | CHX counter | Pf growth 48h | Shiga toxin inh | HCMV antiviral | Pf growth 96h
N#CCC(=O)N/N=C/c1ccc(N2N=C(c3ccccc3)CC2c2ccccc2)cc1 (stereo unspecified) | 10* | ? | 2 | 4 | ?
Cc1cc(C)n(-c2nc(NCC(C)O)c3c4c(sc3n2)CCCC4)n1 (stereo unspecified) | 16* | . | 32 | -17 | ?
O=c1oc2cc(Br)ccc2n1CSC1=NCCS1 | 34* | ? | 100* | -26 | -12%
Cc1ccc(S(=O)(=O)N2CCN(S(=O)(=O)N3CCCCC3)CC2)cc1 | 4 | 15% | 9 | -4 | 18%
CCCc1nnc(NC(=O)c2cn(CC)c3cc(N4CCN(C)CC4)c(F)cc3c2=O)s1 | -1 | 0.37µM* | -7 | 18 | 1.2µM*
CC(OC(=O)c1ccccc1CCc1ccccc1)C(N)=O (stereo unspecified) | -3 | 4% | -8 | -37 | 1%
Cc1ccc(Nc2nc(N)nc(CSc3nc4ccccc4s3)n2)cc1 | 37* | -3% | 37* | -91*! | -5%
Cc1ccc(-n2nc3c(=O)n(CC(=O)NCc4ccc(C)o4)nc(C)c3c2C)cc1 | -5 | 15% | -13 | -17 | ?
COc1cccc(C(=O)NC(=S)N2CCN(c3ccc(C(F)(F)F)cc3[N+](=O)[O-])CC2)c1 | 9 | -17% | 5 | -62* | ?
O=C(O)c1c(-c2ccccc2)c(-c2ccccc2)nc2ccccc12 | -5 | 3% | -8 | -21 | -13%
Cc1ccc(CCNC(=O)CSCc2ccc(F)cc2)cc1 | -2 | 12% | 13 | 1 | -11%
C/C(=N\Nc1ccc(S(=O)(=O)N2CCCCC2)cn1)c1ccc(O)cc1 | . | ? | . | -21 | ?
CCCCNC(=O)C(CC)(ONc1ccccc1C(F)(F)F)c1ccccc1 (stereo unspecified) | . | 13µM* | . | 73 | ?
Cc1cc(OCC(=O)NNC(=O)c2cnccn2)cc(C)c1Cl | -3 | ? | -1 | 2 | 12µM*
CCN1C(=O)/C(=C2\SC(N3CCOCC3)=NC2=O)c2ccccc21 | -2 | 10% | 4 | 28 | 44%
CCOC(=O)C/C(=N\Nc1ncnc2ccccc12)c1ccccc1 | 35* | 35% | 87* | 20 | 137%
Cc1ccccc1Nc1c(-c2c[nH]c3ccccc23)nc2ccccn12 | . | . | . | 99 | .
CCC(C)c1ccccc1N1CC(C(=O)N2CCN(S(=O)(=O)c3ccccc3Br)CC2)CC1=O (stereo unspecified) | . | ? | . | -3 | 12µM*
CN(C)c1cc(N)c2c(n1)CCC2 (tested in a mixture with another compound) | 1 | -13% | -4 | 121 | -15%
Cc1ccc2nc(-c3ccc(N4C(=O)CC(N5CCCC(C)C5)C4=O)cc3)sc2c1 (stereo unspecified) | 70* | 71% | 143* | . | 41%
Nc1nc(N)n(-c2ccccc2)c(=Nc2ccccc2)n1 | -2 | 23% | -2 | 3 | 14%
CN(C)c1ccc(C(CNS(=O)(=O)c2ccc(F)cc2)N2CCCC2)cc1 (stereo unspecified) | . | . | . | -7 | .
Cc1cc(C(=O)Nc2ccc3nc(C)sc3c2)c2ccccc2n1 | -2 | -8% | 13 | 11 | -21%

Bioassay records as filed in PubChem.
